Growth data for 10 molecules are collected here from PubChem BioAssay (NCI).

About 83,000 compounds went through this panel and 20% of them were active in at least one assay; those are over-represented in the sample as a whole.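 Testing used 96-well plates and a 48-hour single-concentration exposure. Example: -40 means 40% of the starting cells died.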 Values without a mark were called inactive. Calls of active or inactive are those of the source. The calls were made as follows: active = growth percent below 10; inactive = the rest.

Experiment in all cases: NCI-60 one-dose screen, 48 h (100 = growth as untreated, 0 = no growth, -100 = all killed)
What all share (conditions): 10 µM

In experiment [1] the test system is SR leukemia.
Experiment [2] relates to RPMI-8226 leukemia.
In experiment [3] the test system is OVCAR-8 ovarian.
Experiment [4] relates to OVCAR-4 ovarian.
Experiment [5] deals with SK-OV-3 ovarian.
Experiment [6] relates to IGROV1 ovarian.
For experiment [7], the system named is OVCAR-3 ovarian.
Experiment [8] concerns HS 578T breast.
Experiment [9] concerns NCI/ADR-RES ovarian.
Experiment [10] has as its system T-47D breast.
Experiment [11] deals with BT-549 breast.
Experiment [12] has as its system MDA-MB-435 melanoma.
In experiment [13] the test system is SW-620 colon.
Experiment [14] deals with MCF7 breast.
Experiment [15] has as its system HCT-116 colon.
Experiment [16] deals with HCC-2998 colon.
In experiment [17] the test system is KM12 colon.
The subject of experiment [18] is OVCAR-5 ovarian.

As to `O=C(NNC(=O)c1ccncc1)Nc1ccc([N+](=O)[O-])cc1`, the growth was 91.9% in experiment [1]; 102% in [2]; 105% in experiment [3]; 108% in experiment [4]; 104% in experiment [5]; 120% in experiment [6]. For the same molecule, the growth in [7] was 103%; in [8] it was 107%; in experiment [9], 96.4%; in [10], 90.8%; in [11] it was 121%; in experiment [12], 94.1%. The growth is 100% in experiment [13]; 109% in [14]; 110% in experiment [15]; 106% in experiment [16]; 104% in [17].

Turning to `Cc1ccc(/C=C2\CN(Cc3cn(CCNc4ccnc5cc(Cl)ccc45)nn3)C/C(=C\c3ccc(C)cc3)C2=O)cc1`, the growth in [1] is -19.5% (active); in [2], -30.2% (active); in [3], 8.83% (active); in experiment [4], 30.3%; in [5] it was 8.53% (active); in experiment [6], 28.3%. The growth in [7] was -50.6% (active); in experiment [8] it was 13.9%; in experiment [9] it was 9.21% (active); in experiment [10], -12.3% (active); in experiment [11] it was -71% (active); in [12], -67.3% (active). The growth in experiment [13] is -63.6% (active); in [14] it was -38.3% (active); in [15] it was -53.5% (active); in experiment [16], -91% (active); in [17], -93.8% (active).

As to `COc1ccc(C(=O)/C=C/c2cc(-c3ccc(OC)c(OC)c3)n[nH]2)cc1OC`, the growth in [1] was 4.7% (active); in [2] it was -45.9% (active); in [3], -22.8% (active); in [4] it was -38.9% (active); in experiment [6] it was -32.7% (active); in [7], -42% (active). Besides, the growth in experiment [8] is 46.6%; in [9], 4.63% (active); in experiment [10] it was -7.46% (active); in experiment [11], -60.1% (active); in [12], -33.1% (active); in [13], -48.8% (active). Further, the growth was -89.2% (active) in experiment [15], -85.8% (active) in [16] and -74.1% (active) in experiment [17].

As to `CCCCNC(=O)Oc1ccc(/C(=C(\C)c2ccc(OC)cc2)c2ccc(OCCN3CCCCC3)cc2)cc1`, the growth is -22.9% (active) in [1]; 29% in [2]; 74.9% in experiment [18]; 64.8% in [4]; 66.7% in [5]; 64.7% in experiment [6]. In addition, the growth in [7] is 73.6%; in experiment [8] it was 48.5%; in experiment [9], 68.2%; in [10], 32.4%; in experiment [11], 52%; in experiment [12], 59.8%. Also, the growth was 40.5% in [13]; 24.2% in experiment [14]; 29.4% in [15]; 72.8% in experiment [16]; 45.4% in experiment [17].

As to `CCCCCCCOc1cccc(/C=C2/C(=O)N=C3SCCCN32)c1`, the growth is 40.8% in [2]; 71.6% in experiment [3]; 91.2% in [18]; 63.1% in experiment [4]; 88% in experiment [5]; 79.9% in [6]. Further, the growth in [7] is 50.9%; in experiment [8], 91.4%; in experiment [9] it was 56.8%; in experiment [10], 0.89% (active); in experiment [11], 51.3%; in experiment [12] it was 56.4%. The growth was 76.6% in [13], 39.9% in experiment [15], 95.8% in experiment [16] and 75.2% in experiment [17].

As for `CC(=O)N(O)c1ccc(/C=C/c2ccccc2)cc1`, the growth in [2] was 46.8%; in [3] it was 32.1%; in experiment [18], 33.1%; in experiment [4], 54.7%; in [5], 9.48% (active); in experiment [6] it was -14% (active). The growth is 42% in experiment [7]; 61.7% in experiment [8]; 22.6% in experiment [9]; 20.5% in experiment [10]; 43.5% in [11]; 55.1% in experiment [12]. Also, the growth in experiment [13] was 23.3%; in experiment [14] it was 16.7%; in [15], 19.7%; in experiment [16], 14.3%; in [17] it was 47.9%.

Regarding `COc1ccccc1S(=O)(=O)Nc1ccc2c(c1)CN(C)C(=O)N2`, the growth in [2] is 4.25% (active); in experiment [3] it was 56.2%; in [4], 43.1%; in experiment [5] it was 49.1%; in experiment [6], 24%; in experiment [7], 32.2%. For the same molecule, the growth was 33.7% in [8]; 68.9% in experiment [9]; 31.4% in [10]; 101% in experiment [11]; 34.2% in experiment [12]; 59.4% in [13]. The growth in experiment [14] was 21.5%; in experiment [15], 49.7%; in experiment [16] it was 64.4%; in experiment [17] it was 45%.

Consider `COc1cccc(C2(C)Nc3ccccc3-c3nc4ccccc4n32)c1` (centres undefined), for which the growth in experiment [2] was 96.4%; in [3], 105%; in experiment [18] it was 109%; in experiment [4], 112%; in [5] it was 104%; in experiment [6], 101%. Also, the growth in experiment [7] was 112%; in experiment [8] it was 112%; in experiment [9] it was 97%; in experiment [10], 98.5%; in experiment [11], 108%; in [12], 104%. The growth in [13] is 108%; in [14], 103%; in [15] it was 106%; in experiment [16], 106%; in experiment [17], 108%.

For `CC(=O)Nc1nc(C)c(C(=O)N/N=C/c2cccn2C)s1`, the growth in [2] was 110%; in experiment [3], 101%; in experiment [18] it was 110%; in experiment [4] it was 108%; in experiment [5] it was 141%; in experiment [6] it was -1.21% (active). Besides, the growth was 105% in [7]; 72.5% in [8]; 96% in [9]; 121% in experiment [10]; 104% in [12]; 102% in [13]. Further, the growth in experiment [14] is 87.5%; in [15], 111%; in [16], 70.8%; in experiment [17], 105%.

In the case of `O=C(O)c1cc(C(F)(F)F)cc(C(F)(F)F)c1`, the growth in experiment [2] was 104%; in [3], 106%; in experiment [18], 107%; in experiment [4], 108%; in experiment [5], 112%; in [6], 114%. Also, the growth was 107% in [7]; 109% in experiment [8]; 107% in [9]; 104% in experiment [10]; 105% in experiment [11]; 104% in experiment [12]. For the same molecule, the growth in experiment [14] was 101%; in experiment [15] it was 99.8%; in experiment [16] it was 103%; in experiment [17] it was 105%.
